Assay outcomes deposited in PubChem BioAssay by National Center for Advancing Translational Sciences (NCATS).
p53null 39C tox – selectivity test: cytotoxicity in p53 null cells, nonpermissive temperature; AID 904; 0.97% of 55,000 active; Potency, µM (top dose mostly 46.1 µM), hits mostly cytotoxic; H1299 p53-null (neo) cells, 39C, ATPlite viability, 24 h; note: nearly all actives have a fitted effect of over 50% in size
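Temperature-shift cytotoxicity format: compound titrations on p53-null or A138V-expressing H1299 cells held 24 hr at 39C, cell ATP then measured, AC50 from Hill model.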
pS6 MEF inh – mTORC1 pathway inhibition measured by phospho-rpS6. 0.78% of 44,000 active. Tsc2-/- p53-/- MEF, phospho-rpS6 immunofluorescence/PI, 24 h. Potency, µM (titrated, usually from 38.3 µM), usual class: inhibitors; note: nearly all actives have a fitted effect of over 50% in size
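Cell-based qHTS: Tsc2-/- p53-/- MEF, 24 h cpd, 37 °C; fix/perm, anti-phospho-S6 Alexa-488 + PI; Acumen 488 nm scan; pS6/PI ratio, % positive cells; rapamycin 7.5 nM = inhibition ref; PI count = viability.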
S16 F2sN tox – toxic to S16 Pmp22-F2sN Schwann cells; S16 Pmp22-F2sN Schwann cells viability, CellTiter-Glo, 24 h; Potency, µM (titrated, usually from 57.5 µM), actives largely listed as cytotoxic; 0.48% of 43,000 active; note: nearly all actives have a fitted effect of over 65% in size
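Rat S16 Schwann reporter line, 24 h treatment with library compounds delivered at 23 nL per well. Cell viability by CellTiter-Glo luminescence.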
PMP22 txn prim – PMP22 gene transcription modulation; S16 Pmp22-F2sN Schwann cells (luciferase reporters placed in the Pmp22 gene), FLuc/NLuc coincidence luminescence, 24 h; Potency, µM (series often up to 57.5 µM), usual class: inhibitors; 2% of 43,000 active; AID 1508649; active = clear falling dose curves in both reporters; inconclusive = both reporters move, but less clearly or upward; inactive = either reporter flat; the % is the NLuc reporter signal
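Transcriptional readout in edited S16(c9) cells: two luciferases reported from the Pmp22 locus, measured in turn after 24 h compound incubation.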
p53null 32C tox – p53 null cell cytotoxicity, permissive temperature; H1299-neo p53 null cells, ATP luminescence, 24 h, 32C; Potency, µM (doses to about 46.1 µM), most hits filed as cytotoxic; 0.62% of 55,000 active; note: nearly all actives have a fitted effect of over 55% in size
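ATP-content luminescence in p53-null H1299-neo cells after 24 h compound exposure (up to 46 uM) at 32C permissive temperature; 0% and 100% killing set by DMSO and 100 uM tamoxifen; Hill-equation AC50.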
NLuc sat counter – NanoLuc enzyme inhibition artifact for PMP22 screen; shares compounds with PMP22 txn prim; Secreted NLuc enzyme (filtered S16 cell medium), Nano-Glo luminescence; Potency, µM (series often up to 57.5 µM), hits mostly inhibitors; 4% of 690 active; AID 1508638
NLuc Km ctr – counter-screen for PMP22 expression modulators: NanoLuc inhibition at Km; secreted NLuc enzyme, coelenterazine luminescence, Km conditions; AID 1508639; 5% of 690 active; Potency, µM (titrated, usually from 57.5 µM), hits mostly inhibitors; shares compounds with PMP22 txn prim
FLuc ctr PMP22 – counter-screen for PMP22 expression modulators: firefly luciferase inhibition; shares compounds with PMP22 txn prim; purified P. pyralis FLuc, luminescence, 10 min; Potency, µM (doses to about 57.5 µM), usual class: inhibitors; 690 tested, under 10 active; AID 1508640
Target sequence (P08659 whole entry, looked up): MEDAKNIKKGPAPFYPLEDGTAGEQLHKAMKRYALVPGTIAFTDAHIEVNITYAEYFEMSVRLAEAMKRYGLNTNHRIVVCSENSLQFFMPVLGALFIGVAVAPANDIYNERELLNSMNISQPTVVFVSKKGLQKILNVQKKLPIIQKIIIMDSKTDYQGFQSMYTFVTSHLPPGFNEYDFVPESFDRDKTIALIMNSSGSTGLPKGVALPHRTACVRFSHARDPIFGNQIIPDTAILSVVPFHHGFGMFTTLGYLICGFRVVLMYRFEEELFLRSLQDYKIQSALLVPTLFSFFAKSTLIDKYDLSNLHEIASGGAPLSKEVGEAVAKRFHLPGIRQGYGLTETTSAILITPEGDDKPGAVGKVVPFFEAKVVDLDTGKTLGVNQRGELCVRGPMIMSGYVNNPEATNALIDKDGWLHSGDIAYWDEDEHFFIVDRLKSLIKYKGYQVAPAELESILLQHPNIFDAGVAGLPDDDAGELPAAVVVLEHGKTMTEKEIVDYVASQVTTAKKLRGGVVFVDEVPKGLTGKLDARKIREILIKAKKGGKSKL
S16 viab conf – S16 Schwann cell cytotoxicity, confirmatory. S16 Schwann cells viability, CellTiter-Glo ATP luminescence, 24 h. AID 1508641. 7% of 690 active. Potency, µM (doses to about 57.5 µM), most hits filed as cytotoxic. shares compounds with PMP22 txn prim
PMP22 txn conf – PMP22 transcription modulation, confirmatory; AID 1508646; 22% of 690 active; Potency, µM (doses to about 57.5 µM), hits mostly inhibitors; shares compounds with PMP22 txn prim; S16 Schwann cells Pmp22-F2sN, dual luciferase, 24 h; active = clear falling dose curves in both reporters; inconclusive = both reporters move, but less clearly or upward; inactive = either reporter flat; the % is the FLuc reporter signal
PMP22 prot conf – confirmation of modulators of rat PMP22 protein expression | Potency, µM (top dose mostly 27.9 µM), actives largely listed as inhibitors | shares compounds with PMP22 txn prim | S16 Schwann cells Pmp22-HiBiT, luminescence, 48 h | 95 tested, under 10 active | AID 1508647
Target sequence (P25094 whole entry, looked up): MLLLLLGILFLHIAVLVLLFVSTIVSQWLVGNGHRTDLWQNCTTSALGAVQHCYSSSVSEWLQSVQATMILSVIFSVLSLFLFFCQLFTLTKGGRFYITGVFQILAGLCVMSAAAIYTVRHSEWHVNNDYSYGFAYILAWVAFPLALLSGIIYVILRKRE
Each line names hits and unclear results; the compound was inactive in the other large screens (follow-up assays come after a bar, where shown). Most compounds without a hit are left out; they make up all but 3.2% or so of the library. Unless noted, calls come from the whole dose curve; as a rule, active = well fitted curve in the direction sought with a large enough effect; inconclusive = small, poorly fitted or top-dose-only effect, or another doubt; inactive = no such curve, though single readings can be large; an effect the other way counts as inactive or inconclusive.

COc1ccc(OC)c(NC(=O)c2sc3nc4c(cc3c2N)CCCCCC4)c1	p53null 39C tox inconclusive, pS6 MEF inh inconclusive, PMP22 txn prim inconclusive, p53null 32C tox inconclusive
COc1cccc(CNC(=O)Nc2ccc3c(c2)N(C)C(=O)c2ccccc2S3)c1	S16 F2sN tox inconclusive, PMP22 txn prim 17.9µM | NLuc sat counter inconclusive | NLuc Km ctr inconclusive | FLuc ctr PMP22 inactive | S16 viab conf inactive | PMP22 txn conf inconclusive
CCOc1ccc(CCNC(=O)C2COc3ccccc3C2)cc1OCC (stereo not given)	S16 F2sN tox inconclusive, PMP22 txn prim inconclusive
CCC1=Nc2cc(C(=O)NCCN(CC)CC)ccc2Sc2ccccc21	pS6 MEF inh inconclusive, PMP22 txn prim 16.8µM | NLuc sat counter inactive | NLuc Km ctr inactive | FLuc ctr PMP22 inactive | S16 viab conf inactive | PMP22 txn conf inconclusive
Cc1ccc(CNC(=O)c2ccc(NC(=O)c3nsc4ccccc34)cc2)cc1	none
CCc1ccccc1NC(=O)Cn1nnc(C(=O)NCc2cccs2)c1N	PMP22 txn prim inconclusive | NLuc sat counter inactive | NLuc Km ctr inactive | FLuc ctr PMP22 inactive | S16 viab conf inactive | PMP22 txn conf inconclusive
COCCCNC(=O)c1ccc(-n2c(-c3ccccc3)cc3c2CCC(C)C3)cc1 (stereo not given)	PMP22 txn prim 18µM | NLuc sat counter inactive | NLuc Km ctr inactive | FLuc ctr PMP22 inactive | S16 viab conf inconclusive | PMP22 txn conf 2.7µM | PMP22 prot conf inactive
CCCCCSc1nnc2c(n1)OC(CC)Nc1ccc(Br)cc1-2 (stereo not given)	none
COc1ccc(-c2cc3nc(C)c(CCC(=O)N4CCN(c5cc(C)ccc5C)CC4)c(C)n3n2)c(OC)c1	PMP22 txn prim 14.2µM | NLuc sat counter inconclusive | NLuc Km ctr inactive | FLuc ctr PMP22 inactive | S16 viab conf inactive | PMP22 txn conf inactive
CCOc1ccc(CCNC(=O)c2ccc(Nc3nc4ccccc4n4nnnc34)cc2)cc1OCC	PMP22 txn prim inconclusive
COc1ccc(OC)c2sc(N(CCCN(C)C)C(=O)c3ccco3)nc12	pS6 MEF inh inconclusive, PMP22 txn prim inconclusive
CCN(CC)c1ccc(NC(=O)C2COc3ccc(OC)cc3C2)c(C)c1 (stereo not given)	p53null 39C tox inconclusive, S16 F2sN tox inconclusive, PMP22 txn prim 11.7µM | NLuc sat counter inactive | NLuc Km ctr inactive | FLuc ctr PMP22 inactive | S16 viab conf inconclusive | PMP22 txn conf 14.5µM | PMP22 prot conf inconclusive
CC(NS(=O)(=O)c1ccc(OCC(=O)N2CCOCC2)cc1)c1ccccc1 (stereo not given)	none (no result: pS6 MEF inh, S16 F2sN tox, PMP22 txn prim)
Cc1ccc(-n2c(SCc3nc(-c4ccccc4C)no3)nnc2-c2ccncc2)cc1C	pS6 MEF inh inconclusive, PMP22 txn prim inconclusive
Cc1cc2c(cc1C)NC(CC(=O)Nc1cccc(Cl)c1)C(=O)N2 (stereo not given)	p53null 39C tox inconclusive, S16 F2sN tox inconclusive
CC1=Nc2cc(C(=O)NC3CCCC3)ccc2Sc2ccc(C)cc21	p53null 39C tox inconclusive, pS6 MEF inh inconclusive, PMP22 txn prim 7.8µM | NLuc sat counter inactive | NLuc Km ctr inactive | FLuc ctr PMP22 inactive | S16 viab conf inactive | PMP22 txn conf inconclusive
Cc1cccc(OCC(=O)Nc2ccc3c(c2)N(C)C(=O)c2ccccc2S3)c1	S16 F2sN tox inconclusive, PMP22 txn prim inconclusive
COc1ccccc1CNC(=O)C1CCCN(c2nnc(-n3c(C)ccc3C)s2)C1 (stereo not given)	PMP22 txn prim inconclusive | NLuc sat counter inactive | NLuc Km ctr inactive | FLuc ctr PMP22 inactive | S16 viab conf inactive | PMP22 txn conf inactive
COc1ccc(-c2cc(C(=O)NCCc3ccccc3)c3c(-c4ccccc4)[nH]nc3n2)cc1	p53null 39C tox inconclusive, S16 F2sN tox inconclusive, PMP22 txn prim inconclusive
CCOc1ccc(-c2nc(CSCC(=O)NCCc3ccccc3)c(C)o2)cc1	PMP22 txn prim inconclusive | NLuc sat counter inconclusive | NLuc Km ctr inconclusive | FLuc ctr PMP22 19.3µM | S16 viab conf inactive | PMP22 txn conf inactive
CCOc1ccc(NC(=O)CSc2oc(-c3ccc(F)cc3)nc2S(=O)(=O)c2ccc(C)cc2)cc1	pS6 MEF inh 2.93µM, PMP22 txn prim 11.9µM | NLuc sat counter inactive | NLuc Km ctr inactive | FLuc ctr PMP22 inactive | S16 viab conf inconclusive | PMP22 txn conf 14.5µM | PMP22 prot conf inactive
Cc1cc(C)cc(NC(=O)c2ccc3oc(=O)c(S(=O)(=O)c4ccc(F)cc4)cc3c2)c1	PMP22 txn prim 11.2µM | NLuc sat counter inactive | NLuc Km ctr inactive | FLuc ctr PMP22 inactive | S16 viab conf inactive | PMP22 txn conf inactive
CCCCC(CC)CNC(=O)c1ccc2c(=O)n(Cc3ccc(OC)cc3)c(=O)[nH]c2c1 (stereo not given)	PMP22 txn prim 12µM | NLuc sat counter inactive | NLuc Km ctr inactive | FLuc ctr PMP22 inactive | S16 viab conf inactive | PMP22 txn conf inconclusive
COc1ccc(NC(=O)Cn2cnc3ccc(S(=O)(=O)N4CCC(C)CC4)cc3c2=O)c(OC)c1	none (no result: p53null 39C tox, p53null 32C tox)
CCc1ccc(CNC(=O)CCCn2ccc3cc(S(=O)(=O)N4CCCC4)ccc32)cc1	p53null 39C tox inconclusive, pS6 MEF inh inconclusive, S16 F2sN tox inconclusive, PMP22 txn prim inconclusive
CCCCCCOc1ccc(/C=C/C(=O)Nc2sc3c(c2C(=O)OC)CCC3)cc1OC	S16 F2sN tox inconclusive, PMP22 txn prim 6.96µM | NLuc sat counter inactive | NLuc Km ctr inactive | FLuc ctr PMP22 inactive | S16 viab conf inactive | PMP22 txn conf inactive
COC(=O)c1c(-c2ccc(Cl)cc2)noc1N1CCN(c2cc(C)ccc2C)CC1	pS6 MEF inh inconclusive, S16 F2sN tox inconclusive, PMP22 txn prim 5.62µM | NLuc sat counter inactive | NLuc Km ctr inactive | FLuc ctr PMP22 inactive | S16 viab conf inconclusive | PMP22 txn conf 17.2µM | PMP22 prot conf inconclusive
CCCCn1c(=N)n(CCOc2ccccc2OC)c2ccccc21	p53null 39C tox inconclusive, pS6 MEF inh 11.7µM, S16 F2sN tox inconclusive, PMP22 txn prim 20µM | NLuc sat counter inactive | NLuc Km ctr inactive | FLuc ctr PMP22 inactive | S16 viab conf inconclusive | PMP22 txn conf inconclusive
Cc1ccc(C(=O)CC2(O)C(=O)N(Cc3ccccc3F)c3ccccc32)cc1 (stereo not given)	pS6 MEF inh inconclusive, S16 F2sN tox inconclusive, PMP22 txn prim inconclusive
COc1ccc2c(c1)CCc1c(C(=O)Nc3cnn(Cc4ccc(Cl)cc4Cl)c3)noc1-2	none
